Screening results from PubChem.
Shown are actives, neighbours in structure and some others; about 19% of the full set was active somewhere.
TDP1 cell noCPT: qHTS for Inhibitors of human tyrosyl-DNA phosphodiesterase 1 (TDP1): qHTS in cells in absence of CPT; DT40 Tdp1-/- hTDP1 cells, no CPT, ATP luminescence, 48 h; Potency, µM (series often up to 46.2 µM), without a hit: at the highest dose activity change, negative = growth inhibition, most hits filed as inhibitors; 420,000 tested, 15% active; AID 686978, 2013; further: potency means the concentration at half of the fitted maximal effect; nearly all actives have a fitted effect of over 55% in size
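Camptothecin absent (DMSO only). Human TDP1-complemented DT40 knockout cells, 400 cells/well, 37 °C for minimum 48 hr; ATP measured via CellTiter-Glo, 30 min dark incubation, luminescence.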
TDP1 block: qHTS Assay for Inhibitors of Tyrosyl-DNA Phosphodiesterase (TDP1) | Tyrosyl-DNA phosphodiesterase 1 (Homo sapiens), Q9NUW8 | recombinant TDP1, AlphaScreen DNA substrate cleavage | Potency, µM (top dose mostly 130 µM), for inactives: top-dose activity change, negative = inhibition, actives largely listed as inhibitors | 350,000 tested, 0.28% active; further: potency means the concentration at half of the fitted maximal effect; nearly all actives have a fitted effect of over 40% in size
Target sequence (Q9NUW8 whole entry, looked up): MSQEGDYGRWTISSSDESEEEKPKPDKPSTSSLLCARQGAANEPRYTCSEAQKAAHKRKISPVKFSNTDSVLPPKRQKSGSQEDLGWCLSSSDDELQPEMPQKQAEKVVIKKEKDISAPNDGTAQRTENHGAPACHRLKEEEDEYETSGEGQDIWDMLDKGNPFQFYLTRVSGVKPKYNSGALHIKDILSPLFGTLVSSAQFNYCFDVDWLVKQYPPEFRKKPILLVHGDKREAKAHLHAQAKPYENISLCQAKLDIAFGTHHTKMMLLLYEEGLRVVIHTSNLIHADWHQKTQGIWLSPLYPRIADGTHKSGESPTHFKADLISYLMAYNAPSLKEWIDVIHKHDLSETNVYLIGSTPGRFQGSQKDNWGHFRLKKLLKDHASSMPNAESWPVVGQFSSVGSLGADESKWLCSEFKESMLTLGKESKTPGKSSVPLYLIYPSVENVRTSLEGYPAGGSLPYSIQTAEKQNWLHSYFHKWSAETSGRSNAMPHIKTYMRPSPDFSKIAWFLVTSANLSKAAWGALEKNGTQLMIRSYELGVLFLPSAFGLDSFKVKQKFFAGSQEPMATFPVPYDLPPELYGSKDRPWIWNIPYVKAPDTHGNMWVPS
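AlphaScreen read-out: signal falls as enzyme removes the 3' tyrosine-FITC from a 5'-biotinylated DNA oligo (15 nM, 5 min, RT). Enzyme was E. coli-made recombinant Tdp1 at 1 nM, exposed to compound for 15 min beforehand; beads 10 ug/ml, 10 min.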
ELG1 DNA repair: qHTS screen for small molecules that inhibit ELG1-dependent DNA repair in human embryonic kidney (HEK293T) cells expressing luciferase-tagged ELG1 | Potency, µM (top dose mostly 46.1 µM), without a hit: top-dose activity change, negative = inhibition, hits mostly inhibitors | HEK293T ELG1-luciferase reporter, luminescence, 16 h; DNA damage induced by 5-fluorouridine | AID 504467, 2011 | 330,000 tested, 2.3% active; further: potency means the concentration at half of the fitted maximal effect; nearly all actives have a fitted effect of over 55% in size
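Luminescence from the luciferase reporter, measured 30 min after ONE-Glo reagent at room temperature, was the read-out. Beforehand, 2,000 cells per well were exposed for 16 hr at 37 °C to 5-fluorouridine together with compound or vehicle.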
Giardia kill: Small Molecules that selectively kill Giardia lamblia: qHTS. activity change, % at 7.66 µM, hits read low. Giardia lamblia trophozoite viability. 340,000 tested, 0.15% active; in the data active means activity change below about -80%; inconclusive means between about -30% and that limit;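 further: parasites exposed to compound for two days anaerobically before the ATP read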
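Luminescence from cellular ATP indicates surviving trophozoites (100 cells/well) following 48 hrs anaerobic compound treatment at 37 deg C; signal develops 15-30 min at room temperature.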
IL-1B inflam inh: qHTS for Inhibitors of Inflammasome Signaling: IL-1-beta AlphaLISA Primary Screen. THP-1 LPS/ATP IL-1B secretion, AlphaLISA, 16 h; hits give low values. activity change, % at 57.5 µM. 360,000 tested, 4.7% active. AID 743279, 2014; in the data active means activity change below about -50%; inconclusive means mostly about -30% to -49%
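Secreted IL-1B measured by AlphaLISA bead assay after 16 h compound exposure of THP-1 cells; compounds (final up to 57.5 uM) added 1 h before LPS (250 ng/mL) and ATP (1.25 mM) stimulation; lower signal means less secretion.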
DT40 TDP1 CPT: qHTS for Inhibitors of human tyrosyl-DNA phosphodiesterase 1 (TDP1): qHTS in cells in presence of CPT; 420,000 tested, 12% active; AID 686979, 2013; Potency, µM (highest dose often 46.2 µM), without a hit: at the highest dose activity change, negative = growth inhibition, usual class: inhibitors; chicken DT40 Tdp1-/-;hTDP1 cells + 20 nM CPT, ATP luminescence, 48 h; further: potency means the concentration at half of the fitted maximal effect; nearly all actives have a fitted effect of over 55% in size
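Chicken DT40 Tdp1-/- cells stably complemented with human TDP1 were seeded at 400 cells/well in medium containing 20 nM camptothecin, exposed to pin-transferred compounds, and grown at 37 °C for at least 48 hr. Viability was read as ATP luminescence.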
* = called active by the depositor; ? = inconclusive; / = no result given; [ ] = dose if it differs, or a comment. Unless noted, the call rests on the fitted dose curve; in most records, active means well fitted curve in the direction sought with a large enough effect; inconclusive means small, poorly fitted or top-dose-only effect, or another doubt; inactive means no such curve, though single readings can be large; an effect the other way counts as inactive or inconclusive. On the % scale 0 is the no-effect control and ±100 the full control effect.

SMILES	TDP1 cell noCPT	TDP1 block	ELG1 DNA repair	Giardia kill	IL-1B inflam inh	DT40 TDP1 CPT
CCC(=O)OCc1cc(=O)n2nc(C3CC3)sc2n1	-23%	5%	/	/	/	-18%
CC(=O)c1ccc(NC(=O)c2sc(-n3nc(C)c(Cc4ccccc4)c3C)nc2C)cc1	16µM*	2%	/	/	/	23µM*
O=C(C1=C[C@@H](c2coc3ccccc3c2=O)C[C@@H](OCc2ccc(CO)cc2)O1)N1CCCCCCC1	?	6%	?	-1	-19	12µM*
CC(=O)NC(C)(c1ccccc1)c1nc(-c2ccc(N(C)C)cc2)cs1 (stereo not given)	23µM*	/	/	/	-3	16µM*
Cc1onc(-c2c(F)cccc2Cl)c1C(=O)Nc1nnc(C2CC2)s1	?	10%	-30%	10	13	?
CC(=O)N[C@@H](C)C(=O)NCC1Cc2cc(C)cc(-c3cnccn3)c2O1 (stereo not given in full)	-2%	/	/	/	/	-2%[9.04 µM]
CCOc1ccc2cc(C#N)c(SCC(=O)OCc3ccccc3)nc2c1	?	0%	/	-5	/	?
CN(C)S(=O)(=O)c1cc(NC(=O)CSc2ncc(C(F)(F)F)cc2Cl)ccc1Cl	16µM*	6%	?	2	-82*	15µM*
COC(=O)C1=C(C)N(Cc2ccccc2)C(=NCCc2cccnc2)N[C@H]1c1ccc(Br)cc1	4.6µM*	0%	3%	4	-4	3.7µM*
Cc1ccc(S(=O)(=O)Nc2ccccc2CNc2ccc(Br)cn2)cc1	29µM*	0%	-10%	16	-7	?
COc1ccc([C@H]2CC(=O)C=C(c3cccc(Cl)c3)C2)cc1OC	?	1%	?	-10	-66*	15µM*
CC(C)(C)CN1C(N)=NC[C@@H]1c1ccccc1	?	/	/	6	-4	?
Cn1c(SCC(=O)c2ccccc2)nnc1-c1cccs1	?	/	?	-10	0	-1%
CCCCN(CCCC)C(=O)CSc1nnc2n(C)c(=O)c3c4c(sc3n12)CCCC4	23µM*	-6%[56.1 µM]	10%	-9	9	?
CN(C)c1ccc(/C=N/NC(=O)c2ccc3c(c2)OCCO3)cc1	-15%	7%	?	1	0	-28%
O=C(OCC(COC(=O)c1cccnc1)(COC(=O)c1cccnc1)COC(=O)c1cccnc1)c1cccnc1	-1%	/	/	/	/	5%
NC(=NCc1ccccc1)NN=Cc1ccnc2ccccc12	?	/	/	/	-110*	21µM*
Clc1ccccc1/C=C/c1ccnc2ccccc12	?	3%	?	-10	-10	?
Cc1ccc(Cl)cc1NC(=O)c1sc(-n2nc(C)c(Cc3ccc4c(c3)OCO4)c2C)nc1C	2.9µM*	4%	/	/	/	?
CC(C)NC(=O)N1CC2(CCN(C(=O)c3ccncc3)CC2)C1	-4%	/	/	/	/	17%
COc1ccc(N2CCN(c3oc(-c4ccc(OC)c(OC)c4)nc3C#N)CC2)cc1	18µM*	3%	2%	11	-7	?
CCOc1ccc(NC(=O)CSc2ncc(-c3ccc(F)cc3)n2Cc2ccco2)cc1	?	/	16µM*	1	?	?
O=c1oc2ccccc2cc1-c1csc(Nc2nc3ccc(F)cc3s2)n1	/	7%	?	/	/	/
Cc1cccc(C)c1N1C(=O)c2ccccc2NC(=O)C1C(=O)Nc1ccc(N2CCOCC2)cc1 (stereo not given)	15µM*	/	/	/	12	?
CCOC(=O)c1c(NC(=O)c2ccn(CC)n2)sc2c1CCCC2	23µM*	-1%	?	4	-20	?
SMILES	TDP1 cell noCPT	TDP1 block	ELG1 DNA repair	Giardia kill	IL-1B inflam inh	DT40 TDP1 CPT
COc1ccc(-c2nc(-c3ccccc3)c(NCc3ccccc3)o2)cc1	/	5%	/	/	/	/
CC(=O)c1ccc(-c2ccc(C3C4C=CCCC4(C)C(=O)N3Cc3ccccc3)c(F)c2)cc1 (stereo not given)	/	6%	/	36	/	/
CCOc1ccc(NC(=O)c2ccc(NC(=O)c3cn4c5c(c(N6CCN(C)CC6)c(F)cc5c3=O)OCC4C)cc2)cc1 (stereo not given)	4.6µM*	6%	4%	3	-12	5.2µM*
Cc1cccc(NC(=O)C2CCN(S(=O)(=O)c3ccc4c(c3)CCCC(=O)N4)CC2)c1	/	2%	/	/	/	/
NS(=O)(=O)c1ccc(CNC(=O)c2cc(-c3cccs3)nc3ccccc23)cc1	?	/	?	21	7	?
CCN(CC)C(=O)c1ccc2c(=O)n(Cc3ccc4c(c3)OCO4)c(=S)[nH]c2c1	21µM*	/	2%	8	-8	15µM*
Nc1nc2c(s1)CCc1c-2cnn1-c1ccccc1	13µM*	7%	?	-8	0	15µM*
Cc1ccc(Cl)cc1NC(=O)COC(=O)CC1CC2CCC1C2 (stereo not given)	0%	-4%	0%	-3	10	-21%
O=C(COC(=O)Cc1n[nH]c(=O)c2ccccc12)NNC(=O)c1ccc(Cl)cc1	23µM*	1%	-1%	9	12	21µM*
CC1CCCN(C(=O)c2ccc3c(=O)n(Cc4ccc5c(c4)OCO5)c(=S)[nH]c3c2)C1 (stereo not given)	23µM*	7%	?	-18	?	16µM*
COc1ccc(Cn2cc(C(=O)c3ccc(Cl)cc3)c(=O)c3cc4c(cc32)OCO4)cc1	23µM*	7%	/	/	/	?
NCCOc1ccc(C23CC4CC(CC(C4)C2)C3)cc1	3.7µM*	3%	?	-24	-81*	3.7µM*
Cc1ccnc(SC2CC(=O)N(c3ccc(Cl)cc3)C2=O)n1 (stereo not given)	?	/	-5%	3	15	-29%
CC1(C(=O)NCc2cccnc2)Cc2c(-c3cccc(C(F)(F)F)c3)ccnc2O1 (stereo not given)	21µM*	/	/	/	68	23µM*
CCCCCN(C(=O)CCC(=O)OCc1ccccc1F)c1c(N)n(CCCC)c(=O)[nH]c1=O	-29%	6%	1%	0	-12	-15%
O=C(CCN1CCC2CCC(C2)C1)c1ccc(F)cc1 (stereo not given)	2.9µM*	/	/	-9	-19	3.3µM*
Fc1ccc(NC(=S)Nc2ccc(Cl)cc2Cl)cc1	26µM*	3%	?	8	-87*	?
